This is an account of results in PubChem BioAssay (NCI).

Several values for one entry are separate records, joined by “and”; a condition that tells them apart may be missing. Identical values can stand only once. Compounds without any hit were thinned out: in the full panel of roughly 83,000, 20% have a hit.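 Results are percent growth after 48 hours of single-concentration exposure. 100 means growth as in untreated cells, lower positive values show inhibition; negative values down to -100 show cell death.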 Activity calls are given as the source filed them. How the source made its calls: active means growth percent below 10; inactive means the rest.

In the test the test system is HL-60(TB) leukemia. The test can be described thus: NCI-60 one-dose screen, 48 h (100 = growth as untreated, 0 = no growth, -100 = all killed). The following applies: 10 µM unless noted.
For `C/C(=N/NC(N)=S)c1ccc(C)cc1`, the growth is 92% (inactive).
With `OCc1nnn(-c2ccccc2)c1CO`, the growth is 89.1% (inactive).
For `O=c1c(-c2nc3ccccc3[nH]2)cc2ccccc2n1Cc1cn(Cc2ccc(F)cc2)nn1` the value was 0.035% (active); for `O=C(C[P+](c1ccccc1)(c1ccccc1)c1ccccc1)C[P+](c1ccccc1)(c1ccccc1)c1ccccc1`, -43.6% (active); for `CC1(C)OC(=O)C(=Cc2ccc(C#N)cc2)C(=O)O1`, 93.3% (inactive) and 88.8% (inactive).
Next, `CCOC(=O)c1ccc2c(c1)nc(-c1ccc(Cl)cc1)n2-c1cc(C(C)(C)C)[nH]n1`: -14.7% (active); `CCOCC(O)(c1ccc(Cl)cc1)c1ccc(Cl)cc1`: 106% (inactive); `Cc1cc(OCc2ccc(C(F)(F)F)cc2)c2c(c1)C(=O)C=C(NCCN1CCCC1)C2=O`: 96.6% (inactive).
For `CN(C)c1ccc2nc3ccc(N)cc3[n+](-c3ccccc3)c2c1` the value was -5.21% (active) and 4.22% (active); for `CCC1(C(N)=O)CC2C=CC1CC2` (configuration not stated), 110% (inactive).
Regarding `CC(=O)OCC(=O)[C@@]1(O)CC[C@H]2[C@@H]3CCC4=CC(=O)CC[C@]4(C)[C@@]3(F)[C@@H](O)C[C@@]21C`, the growth is 98.2% (inactive).
Next, `COCCN(C(=O)c1ccc(F)cc1F)c1c(N)n(Cc2ccccc2)c(=O)[nH]c1=O`: 132% (inactive); `c1ccc(-c2cn3ccnc3c(-c3ccc4ncn(C5CCCCC5)c4c3)n2)cc1`: 32.9% (inactive).
Next, `CC(C)(C)n1cc(-c2ccnc(NCCCNS(=O)(=O)c3ccc(F)cc3)c2)c(-c2cccc(F)c2)n1`: 38.2% (inactive); `COc1cccc(-c2nn(-c3ccccc3)cc2-c2ccnc(NCCNC(=O)Nc3cccc(C(F)(F)F)c3)c2)c1`: 2.15% (active); `CN(C)c1ccc(C(=N)c2ccc(N(C)C)cc2)cc1`: 12.3% (inactive) and 6.84% (active).
For `CCCC(=O)Oc1ccc(/C(=C(\C)c2ccc(Cl)cc2)c2ccc(OCCN(CC)CC)cc2)cc1` the value was -49.1% (active); for `Clc1nc(Cl)c2ncn(C/C=C/Cn3cnc4c(Cl)nc(Cl)nc43)c2n1`, -2.68% (active); for `C=C1CCC2C(C)(CO)C(O)CCC2(C)C1CC(NCc1ccccc1)C1=CCOC1=O` (configuration not stated), 111% (inactive).
As to `COc1ccc(/C=C2\CCCC3=C2N=C2SC(C)=CN2C3c2ccc(OC)cc2)cc1` (configuration not stated), the growth was 76.2% (inactive).
Regarding `COc1ccc(-c2csc(NC(=O)CSc3nc(-c4ccccc4)cc(=O)[nH]3)n2)cc1`, the growth is 52.4% (inactive).
Regarding `CCN(CC)CCNC(=O)n1cc(-c2ccncc2)c(-c2cc(Cl)cc(OC)c2)n1`, the growth was 78% (inactive).
Next, `CC(O)Cn1cnc2c1c(=O)n(C)c(=O)n2C` (configuration not stated): 97.1% (inactive).
Next, `NC(Cc1c[nH]c2ccccc12)C(=O)O` (configuration not stated): 108% (inactive) and 109% (inactive); `N#Cc1ccc(NC(=O)c2ccc3cccnc3c2O)cc1`: 4.59% (active); `CCC1CCC(C)NC1` (configuration not stated): 99.4% (inactive).
Take `CC1(C)CC2=C3C=C[C@@H]4[C@@]5(C)CCC(=O)C(C)(C)[C@@H]5CC[C@@]4(C)[C@]3(C)CC[C@@]2(C(=O)O)CC1=O`: the growth was 66.8% (inactive).
